What was measured:
Test in all cases: DAPPL (digital affinity profiling via proximity ligation, sequencing); 10 mM Tris-HCl pH 7.5, 50 mM NaCl, 1 mM DTT, 4% glycerol, room temperature, 30 min; GST-TFs on glutathione beads, 16-mer random dsDNA library, 0.1% formaldehyde crosslink after washing; high values mean tight binding
Details in all cases: protein: recombinant; tags: N-terminal GST; dsDNA, one strand shown
FLI1 = biological target: T1, FLI1 (Homo sapiens, UniProt Q01543 1-452)
T1 sequence: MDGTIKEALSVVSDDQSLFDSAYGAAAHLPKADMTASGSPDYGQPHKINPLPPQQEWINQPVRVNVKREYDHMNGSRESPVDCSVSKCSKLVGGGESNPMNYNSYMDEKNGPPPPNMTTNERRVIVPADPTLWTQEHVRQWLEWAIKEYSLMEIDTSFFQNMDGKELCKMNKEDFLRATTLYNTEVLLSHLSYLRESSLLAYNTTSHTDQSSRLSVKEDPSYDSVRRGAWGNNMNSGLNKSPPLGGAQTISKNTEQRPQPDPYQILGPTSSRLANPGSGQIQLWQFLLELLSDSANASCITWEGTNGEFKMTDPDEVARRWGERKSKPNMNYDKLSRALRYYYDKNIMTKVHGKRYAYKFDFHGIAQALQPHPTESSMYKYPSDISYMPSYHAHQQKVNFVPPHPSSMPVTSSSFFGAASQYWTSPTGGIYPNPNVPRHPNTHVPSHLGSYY
Procedure, shortened: (§1)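 GST fusions of human transcription factors were expressed in yeast and captured with glutathione beads. Once given DNA barcodes and pooled alongside a tag-only sample, they were incubated for 30 min at room temperature with 200 nmole of a random double-stranded 16-mer DNA library in Tris/NaCl/DTT/glycerol buffer, then washed, crosslinked (0.1% formaldehyde), proximity-ligated, PCR-amplified and sequenced on an Illumina NextSeq500. The binding signal of each hexamer is its read frequency for a factor divided by its frequency for the tag-only sample.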

GABPA = biological target: T2, GABPA (Homo sapiens, UniProt Q06546 1-454)
T2 sequence: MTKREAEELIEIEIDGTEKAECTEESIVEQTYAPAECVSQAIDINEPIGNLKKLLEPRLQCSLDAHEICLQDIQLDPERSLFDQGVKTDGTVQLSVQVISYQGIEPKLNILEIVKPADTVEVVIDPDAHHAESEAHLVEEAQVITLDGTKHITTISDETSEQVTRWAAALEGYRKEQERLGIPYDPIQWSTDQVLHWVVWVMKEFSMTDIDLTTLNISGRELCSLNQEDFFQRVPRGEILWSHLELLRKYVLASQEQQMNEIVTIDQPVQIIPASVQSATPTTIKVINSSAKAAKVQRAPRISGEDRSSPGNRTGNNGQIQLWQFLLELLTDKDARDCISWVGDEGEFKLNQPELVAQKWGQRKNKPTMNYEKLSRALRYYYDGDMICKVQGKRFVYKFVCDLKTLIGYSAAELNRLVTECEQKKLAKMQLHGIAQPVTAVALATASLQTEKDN
Procedure, shortened: as §1

ERG = biological target: T3, ERG (Homo sapiens, UniProt P11308 1-479)
T3 sequence: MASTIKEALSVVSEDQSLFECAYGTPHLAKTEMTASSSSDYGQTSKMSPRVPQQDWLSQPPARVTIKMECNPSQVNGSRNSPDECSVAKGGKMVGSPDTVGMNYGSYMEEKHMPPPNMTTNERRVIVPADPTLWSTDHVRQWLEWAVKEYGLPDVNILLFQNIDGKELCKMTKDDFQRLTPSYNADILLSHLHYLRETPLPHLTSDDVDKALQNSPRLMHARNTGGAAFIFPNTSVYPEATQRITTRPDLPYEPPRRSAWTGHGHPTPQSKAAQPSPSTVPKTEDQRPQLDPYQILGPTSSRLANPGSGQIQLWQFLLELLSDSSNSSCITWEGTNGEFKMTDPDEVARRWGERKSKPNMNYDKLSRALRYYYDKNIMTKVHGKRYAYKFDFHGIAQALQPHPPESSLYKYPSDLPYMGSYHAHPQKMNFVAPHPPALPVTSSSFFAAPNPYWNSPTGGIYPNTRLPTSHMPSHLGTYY
Procedure, shortened: as §1

EHF = biological target: T4, EHF (Homo sapiens, UniProt Q9NZC4 1-300)
T4 sequence: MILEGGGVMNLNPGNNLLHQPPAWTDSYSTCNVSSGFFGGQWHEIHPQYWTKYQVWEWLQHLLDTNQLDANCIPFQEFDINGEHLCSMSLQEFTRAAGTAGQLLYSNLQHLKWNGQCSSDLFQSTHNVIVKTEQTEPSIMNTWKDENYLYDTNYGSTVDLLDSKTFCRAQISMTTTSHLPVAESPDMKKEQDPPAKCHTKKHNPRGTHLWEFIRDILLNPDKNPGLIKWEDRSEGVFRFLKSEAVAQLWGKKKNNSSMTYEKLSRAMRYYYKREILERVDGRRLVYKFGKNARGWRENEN
Procedure, shortened: as §1

SPIB = SPIB (Homo sapiens, UniProt Q01892 1-262)
SPIB, sequence (Q01892 whole entry): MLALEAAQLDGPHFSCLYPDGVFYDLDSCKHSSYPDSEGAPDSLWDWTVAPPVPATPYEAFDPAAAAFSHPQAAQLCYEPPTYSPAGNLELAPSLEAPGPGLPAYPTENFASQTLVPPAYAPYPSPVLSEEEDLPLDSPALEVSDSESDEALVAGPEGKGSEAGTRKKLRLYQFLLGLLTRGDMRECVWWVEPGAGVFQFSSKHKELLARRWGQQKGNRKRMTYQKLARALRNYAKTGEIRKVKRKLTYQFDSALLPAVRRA
Procedure, shortened: as §1

ELK3 = biological target: T5, ELK3 (Homo sapiens, UniProt P41970 1-407)
T5 sequence: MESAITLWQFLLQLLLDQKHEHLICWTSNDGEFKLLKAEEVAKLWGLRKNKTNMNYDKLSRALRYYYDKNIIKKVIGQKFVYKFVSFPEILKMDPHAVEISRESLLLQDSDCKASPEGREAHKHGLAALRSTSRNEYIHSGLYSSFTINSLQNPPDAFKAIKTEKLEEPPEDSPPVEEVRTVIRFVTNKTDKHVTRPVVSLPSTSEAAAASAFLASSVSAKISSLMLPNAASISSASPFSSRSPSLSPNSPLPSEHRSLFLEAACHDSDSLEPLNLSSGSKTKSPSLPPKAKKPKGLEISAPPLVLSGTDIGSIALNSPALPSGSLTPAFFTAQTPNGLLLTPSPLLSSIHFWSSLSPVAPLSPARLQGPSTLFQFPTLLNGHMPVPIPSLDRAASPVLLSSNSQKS
Procedure, shortened: as §1

FEV = biological target: T6, FEV (Homo sapiens, UniProt Q99581 1-238)
T6 sequence: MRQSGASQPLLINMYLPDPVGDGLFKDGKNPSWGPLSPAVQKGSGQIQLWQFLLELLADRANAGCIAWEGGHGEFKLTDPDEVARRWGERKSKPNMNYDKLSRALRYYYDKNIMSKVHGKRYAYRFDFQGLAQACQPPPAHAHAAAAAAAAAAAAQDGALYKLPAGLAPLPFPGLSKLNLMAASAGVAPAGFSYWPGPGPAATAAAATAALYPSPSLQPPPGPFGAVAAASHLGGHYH
Procedure, shortened: as §1

ETV5 = ETV5 (Homo sapiens, UniProt P41161 1-510)
ETV5, sequence (P41161 whole entry): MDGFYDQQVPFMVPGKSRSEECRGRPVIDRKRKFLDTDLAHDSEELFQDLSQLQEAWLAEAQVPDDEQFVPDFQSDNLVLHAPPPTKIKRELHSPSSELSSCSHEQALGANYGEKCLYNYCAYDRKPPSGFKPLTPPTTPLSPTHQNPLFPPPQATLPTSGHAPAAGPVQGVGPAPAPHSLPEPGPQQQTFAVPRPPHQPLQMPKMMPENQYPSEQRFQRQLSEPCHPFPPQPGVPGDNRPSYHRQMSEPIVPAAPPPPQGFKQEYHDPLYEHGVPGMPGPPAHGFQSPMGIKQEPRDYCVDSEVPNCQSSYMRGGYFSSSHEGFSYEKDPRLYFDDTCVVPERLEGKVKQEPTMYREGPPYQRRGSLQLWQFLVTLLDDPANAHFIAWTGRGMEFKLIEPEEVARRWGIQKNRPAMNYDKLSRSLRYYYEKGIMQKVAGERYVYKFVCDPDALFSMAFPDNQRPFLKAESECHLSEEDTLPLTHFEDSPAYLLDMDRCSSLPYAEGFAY
Procedure, shortened: as §1

SPIC = biological target: T7, SPIC (Homo sapiens, UniProt Q8N5J4 1-248)
T7 sequence: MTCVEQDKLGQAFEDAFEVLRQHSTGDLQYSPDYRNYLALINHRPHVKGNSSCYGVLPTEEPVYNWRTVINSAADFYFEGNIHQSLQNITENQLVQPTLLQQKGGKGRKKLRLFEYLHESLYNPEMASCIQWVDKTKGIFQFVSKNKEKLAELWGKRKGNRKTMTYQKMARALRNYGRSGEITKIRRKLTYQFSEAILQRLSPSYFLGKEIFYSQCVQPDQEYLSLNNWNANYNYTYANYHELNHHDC
Procedure, shortened: as §1

ETV1 = ETV1 (Homo sapiens, UniProt P50549 1-477)
ETV1, sequence (P50549 whole entry): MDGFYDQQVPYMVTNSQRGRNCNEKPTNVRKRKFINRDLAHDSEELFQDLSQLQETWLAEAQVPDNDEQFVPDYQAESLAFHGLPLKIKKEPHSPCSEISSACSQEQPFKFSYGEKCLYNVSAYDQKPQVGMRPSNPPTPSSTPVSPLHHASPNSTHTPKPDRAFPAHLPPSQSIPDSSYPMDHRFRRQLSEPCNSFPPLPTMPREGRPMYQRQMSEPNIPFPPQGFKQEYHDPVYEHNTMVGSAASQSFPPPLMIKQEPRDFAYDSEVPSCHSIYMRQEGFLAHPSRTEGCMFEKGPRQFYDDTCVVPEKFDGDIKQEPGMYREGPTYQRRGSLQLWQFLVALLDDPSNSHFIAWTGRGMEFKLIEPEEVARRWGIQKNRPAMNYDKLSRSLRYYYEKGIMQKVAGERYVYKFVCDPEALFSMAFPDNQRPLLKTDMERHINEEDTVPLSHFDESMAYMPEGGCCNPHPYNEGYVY
Procedure, shortened: as §1

ETV3L = biological target: T8, ETV3L (Homo sapiens, UniProt Q6ZN32 1-361)
T8 sequence: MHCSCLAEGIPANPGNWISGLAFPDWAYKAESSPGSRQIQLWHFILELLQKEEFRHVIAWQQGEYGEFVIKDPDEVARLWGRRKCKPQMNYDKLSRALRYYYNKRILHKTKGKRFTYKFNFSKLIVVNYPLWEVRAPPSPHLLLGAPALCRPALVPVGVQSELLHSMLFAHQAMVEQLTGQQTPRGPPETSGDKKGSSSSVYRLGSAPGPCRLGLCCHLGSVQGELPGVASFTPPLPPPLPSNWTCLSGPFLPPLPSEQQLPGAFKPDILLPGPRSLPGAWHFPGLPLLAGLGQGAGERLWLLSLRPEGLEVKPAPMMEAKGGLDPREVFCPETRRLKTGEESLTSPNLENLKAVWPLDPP
Procedure, shortened: as §1

ELF5 = biological target: T9, ELF5 (Homo sapiens, UniProt Q9UKW6-2 1-255)
T9 sequence: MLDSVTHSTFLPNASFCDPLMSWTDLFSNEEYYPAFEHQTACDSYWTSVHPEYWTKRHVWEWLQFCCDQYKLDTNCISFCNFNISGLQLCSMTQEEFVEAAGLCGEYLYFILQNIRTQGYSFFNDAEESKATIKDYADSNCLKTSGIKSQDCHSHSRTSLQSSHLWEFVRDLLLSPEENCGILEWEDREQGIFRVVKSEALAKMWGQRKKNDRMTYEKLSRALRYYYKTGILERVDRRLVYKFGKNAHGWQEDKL
Procedure, shortened: as §1

ETV3 = biological target: T10, ETV3 (Homo sapiens, UniProt P41162-2 1-143)
T10 sequence: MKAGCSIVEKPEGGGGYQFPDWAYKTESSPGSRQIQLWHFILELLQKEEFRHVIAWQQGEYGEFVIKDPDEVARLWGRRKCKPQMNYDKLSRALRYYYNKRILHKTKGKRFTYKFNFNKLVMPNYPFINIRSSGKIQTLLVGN
Procedure, shortened: as §1

ETV6 = ETV6 (Homo sapiens, UniProt P41212 1-452)
ETV6, sequence (P41212 whole entry): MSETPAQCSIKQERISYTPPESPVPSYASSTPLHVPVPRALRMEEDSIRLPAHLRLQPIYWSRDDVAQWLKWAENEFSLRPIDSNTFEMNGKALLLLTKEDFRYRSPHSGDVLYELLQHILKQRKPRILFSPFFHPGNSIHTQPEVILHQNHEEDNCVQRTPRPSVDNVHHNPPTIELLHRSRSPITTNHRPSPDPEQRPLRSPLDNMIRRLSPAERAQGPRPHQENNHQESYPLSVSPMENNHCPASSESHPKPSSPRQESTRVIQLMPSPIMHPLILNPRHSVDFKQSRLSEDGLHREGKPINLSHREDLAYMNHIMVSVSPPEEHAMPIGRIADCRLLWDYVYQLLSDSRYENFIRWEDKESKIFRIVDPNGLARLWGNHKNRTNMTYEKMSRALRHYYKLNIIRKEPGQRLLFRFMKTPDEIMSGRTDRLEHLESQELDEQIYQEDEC
Procedure, shortened: as §1

SPI1 = SPI1 (Homo sapiens, UniProt P17947 1-270)
Procedure, shortened: as §1

ERF = biological target: T11, ERF (Homo sapiens, UniProt P50548 1-548)
T11 sequence: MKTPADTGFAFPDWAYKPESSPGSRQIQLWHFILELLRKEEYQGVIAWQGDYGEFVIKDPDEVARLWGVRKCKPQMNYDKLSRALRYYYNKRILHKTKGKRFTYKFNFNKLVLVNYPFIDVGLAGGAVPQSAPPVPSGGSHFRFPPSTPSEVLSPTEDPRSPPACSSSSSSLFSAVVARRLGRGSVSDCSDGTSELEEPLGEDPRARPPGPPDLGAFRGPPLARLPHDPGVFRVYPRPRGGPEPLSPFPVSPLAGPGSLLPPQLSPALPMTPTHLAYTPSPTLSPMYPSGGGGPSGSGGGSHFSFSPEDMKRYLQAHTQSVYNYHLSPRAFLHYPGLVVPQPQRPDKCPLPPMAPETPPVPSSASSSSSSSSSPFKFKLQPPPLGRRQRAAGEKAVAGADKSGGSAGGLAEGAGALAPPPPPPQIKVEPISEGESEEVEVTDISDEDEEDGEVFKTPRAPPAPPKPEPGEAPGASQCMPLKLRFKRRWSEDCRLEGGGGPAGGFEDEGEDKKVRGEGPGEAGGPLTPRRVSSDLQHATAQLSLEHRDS
Procedure, shortened: as §1

Sequence	binding signal (FLI1)	binding signal (GABPA)	binding signal (ERG)	binding signal (EHF)	binding signal (SPIB)	binding signal (ELK3)	binding signal (FEV)	binding signal (ETV5)	binding signal (SPIC)	binding signal (ETV1)	binding signal (ETV3L)	binding signal (ELF5)	binding signal (ETV3)	binding signal (ETV6)	binding signal (SPI1)	binding signal (ERF)
GTCCGC	1.1 fold enrichment (6-mer frequency, TF over GST control)	1 fold enrichment (6-mer frequency, TF over GST control)	1.04 fold enrichment (6-mer frequency, TF over GST control)	1.05 fold enrichment (6-mer frequency, TF over GST control)	1.03 fold enrichment (6-mer frequency, TF over GST control)	1.1 fold enrichment (6-mer frequency, TF over GST control)	1.04 fold enrichment (6-mer frequency, TF over GST control)	1.07 fold enrichment (6-mer frequency, TF over GST control)	1.21 fold enrichment (6-mer frequency, TF over GST control)	1.08 fold enrichment (6-mer frequency, TF over GST control)	1.02 fold enrichment (6-mer frequency, TF over GST control)	1.07 fold enrichment (6-mer frequency, TF over GST control)	1.03 fold enrichment (6-mer frequency, TF over GST control)	1.03 fold enrichment (6-mer frequency, TF over GST control)		
TTGGCG	1.07 fold enrichment (6-mer frequency, TF over GST control)	1.02 fold enrichment (6-mer frequency, TF over GST control)			1.13 fold enrichment (6-mer frequency, TF over GST control)			1.02 fold enrichment (6-mer frequency, TF over GST control)	1.09 fold enrichment (6-mer frequency, TF over GST control)						1.05 fold enrichment (6-mer frequency, TF over GST control)	1.01 fold enrichment (6-mer frequency, TF over GST control)
